From PubChem BioAssay
Compounds with a hit are over-represented: about 11% of the library has one in this group of screens.
HEK cytotox: Cytotoxic Profiling in HEK 293 Cell Line of Diverse Libraries Using Quantitative High-Throughput Screening. HEK 293 viability, ATP luminescence (CellTiter-Glo), 48-72 h. AID 1345083, 2018. actives 6.6% (n = 94,000). Potency, µM (doses to about 115 µM), most hits filed as inhibitors; also: nearly all actives have a fitted effect of over 60% in size
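Cytotoxicity was scored by loss of ATP-coupled luminescence (CellTiter-Glo) in HEK 293 cells. Compound treatment ran 48 or 72 hr at 37 degree Celsius, 5% CO2, 95% humidity.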
NPR1 antag: Natriuretic polypeptide receptor (hNpr1) antagonism - Primary qHTS; Atrial natriuretic peptide receptor 1 (Homo sapiens), P16066; HEK293 hNpr1 GloSensor cGMP, ANP-stimulated luminescence; Potency, µM (titrated, usually from 46.3 µM), hits mostly inhibitors; actives 1.6% (n = 76,000); calls by dose curve; also: nearly all actives have a fitted effect of over 60% in size
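HEK293 cells stably expressing human Npr1 and cGMP GloSensor pGS-40F, loaded 2 h with 2% GloSensor reagent, given compound 30 min at room temperature. Luminescence read before and 20 min after 0.1 nM hNppA.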
Luciferase inh: Firefly luciferase inhibition profiling of diverse chemical library using quantitative high-throughput screening; AID 1347043, 2019; actives 2.5% (n = 76,000); purified P. pyralis luciferase, luminescence, biochemical; Potency, µM (top dose mostly 115 µM), most hits filed as inhibitors; also: nearly all actives have a fitted effect of over 65% in size
Target sequence (P08659 whole entry, looked up): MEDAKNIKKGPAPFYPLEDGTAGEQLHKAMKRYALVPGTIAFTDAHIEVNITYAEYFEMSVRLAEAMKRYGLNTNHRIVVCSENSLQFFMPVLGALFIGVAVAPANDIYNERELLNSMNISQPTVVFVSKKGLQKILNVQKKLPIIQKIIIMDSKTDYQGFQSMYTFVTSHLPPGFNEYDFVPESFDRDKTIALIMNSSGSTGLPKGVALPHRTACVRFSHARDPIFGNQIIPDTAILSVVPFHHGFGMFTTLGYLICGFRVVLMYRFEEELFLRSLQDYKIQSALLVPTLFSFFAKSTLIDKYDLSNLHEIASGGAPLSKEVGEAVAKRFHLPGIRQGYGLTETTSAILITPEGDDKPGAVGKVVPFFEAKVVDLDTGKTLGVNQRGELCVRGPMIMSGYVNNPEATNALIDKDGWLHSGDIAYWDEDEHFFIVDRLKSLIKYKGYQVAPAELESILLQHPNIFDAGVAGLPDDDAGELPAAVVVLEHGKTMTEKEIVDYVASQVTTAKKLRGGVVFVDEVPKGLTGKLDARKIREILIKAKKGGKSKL
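Biochemical qHTS: compound (6-point titration) added to 10uM D-luciferin plus 10uM ATP in Tris acetate pH 7.5 buffer with Mg, Tween-20 and BSA, then purified enzyme at 10nM; light output imaged.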
NIH3T3 tox: Cytotoxic Profiling in NIH 3T3 Cell Line of Diverse Libraries Using Quantitative High-Throughput Screening | actives 4.3% (n = 94,000) | Potency, µM (highest dose often 96.7 µM), usual class: inhibitors | AID 1345082, 2018 | NIH 3T3 viability, CellTiter-Glo ATP luminescence, 48-72 h; also: nearly all actives have a fitted effect of over 55% in size
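Mouse fibroblast NIH 3T3 cells, 400 per well, received compound via pintool and were incubated for 48 or 72 hr prior to CellTiter-Glo ATP luminescence measurement.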
Of the large screens only hits and unclear results are named; the others gave an inactive call. Unless noted, calls follow the shape of the dose curve; as a rule, active = well fitted curve in the direction sought with a large enough effect; inconclusive = small, poorly fitted or top-dose-only effect, or another doubt; inactive = no such curve, though single readings can be large; an effect the other way counts as inactive or inconclusive.

CN(c1ccccc1)c1cc(=O)c2ccnc(-c3ccncc3)c2o1	NIH3T3 tox 25µM
CNC(=O)c1cccc(-c2cnc3[nH]cc(CC(=O)NCc4cccs4)c3c2)c1	HEK cytotox inconclusive, NIH3T3 tox 89µM
CC(=O)Nc1ccc(CN2CCN3C(=O)N(Cc4ccc(C)cc4)C[C@H]3C2)cc1	HEK cytotox 79µM
NCc1cccc(-c2cccc(O)c2)c1	none (no result: NPR1 antag, Luciferase inh)
COc1ccc(C2Cn3cnc(C(=O)N4CCC(C(=O)Nc5ccc(C)c(C)c5)CC4)c3CO2)cc1 (centres undefined)	none
Cc1noc(C)c1CN1C[C@H]2[C@H](C1)[S+](=O)([O-])C(C)(C)C(=O)N2CCOc1ccccc1	NIH3T3 tox 40µM
Cc1nc(C)c(C(=O)N2CCC[C@H](n3c(=O)n(Cc4ccccc4)c4cccnc43)C2)s1	HEK cytotox 40µM
O=C(Nc1cc(-c2cccnc2)nn1-c1ccccc1)c1cccc(Br)c1	HEK cytotox 50µM, NIH3T3 tox inconclusive (no result: NPR1 antag, Luciferase inh)
Cc1nn2c(c1-c1ccccc1[S+](C)(=O)[O-])N(C(=O)Cc1ccccc1)CCC2	NIH3T3 tox inconclusive
O=C(c1ccco1)N1CCCn2cc(-c3ccccc3F)nc21	none
Cc1ccc(C(=O)N2CCC(C(=O)N3CCC(c4nc5ncccc5[nH]4)C3)CC2)cc1 (centres undefined)	none (no result: NPR1 antag, Luciferase inh)
CC(NC(=O)c1csc2nc(-c3cccc(C(F)(F)F)c3)cn12)c1ccncn1 (centres undefined)	HEK cytotox inconclusive, Luciferase inh 40µM, NIH3T3 tox inconclusive
COc1ccc(-n2nc(C)c([C@@H]3C=C[C@@H](NCc4ccc(C(C)C)cc4)C3)c2C)cc1	HEK cytotox 31.6µM, NPR1 antag inconclusive, Luciferase inh 25.1µM, NIH3T3 tox 31.6µM
O=C(NCc1cccs1)C1CN(C2CCCCC2)C(=O)N1 (centres undefined)	none (no result: NPR1 antag, Luciferase inh)
CC(C)(C)c1nnc2ccc(C(=O)NCCc3ccccc3F)cn12	none (no result: NPR1 antag, Luciferase inh)
Cc1cc(CNC(=O)Cc2ccc(-n3cnnn3)cc2)c2[nH]c(C)c(C)c2c1	HEK cytotox inconclusive, NIH3T3 tox 20µM
Cc1c(CC(=O)NC(C)C)c2c(n1Cc1ccccc1F)CCCC2=O	HEK cytotox inconclusive, Luciferase inh 45µM
CNC(=O)c1cc(C)nc2onc(C3CCN(C(=O)c4ccncc4)C3)c12 (centres undefined)	none (no result: NPR1 antag, Luciferase inh)
O=C(C1CCCC1)N1CCN(CCCn2nc3n(c2=O)CCCC3)CC1	none (no result: NPR1 antag, Luciferase inh)
CN1CC(=O)N(c2ccc(Cl)cc2)Cc2c(NCCCc3ccccc3)ncnc21	HEK cytotox inconclusive, Luciferase inh 40µM, NIH3T3 tox 32µM
O=C(Nc1cccc(C(F)(F)F)c1)N[C@H]1CO[C@H]2[C@@H]1OC[C@@H]2n1nnnc1-c1ccc2c(c1)OCO2	HEK cytotox 40µM, NPR1 antag inconclusive, NIH3T3 tox 32µM
CNC(=O)c1cc(C2CC2)nc2c1c(C1CCN(C(=O)NC(C)C)C1)nn2C (centres undefined)	none (no result: NPR1 antag, Luciferase inh)
COc1ccc(F)cc1-c1ccc(CN2CCC(NC(=O)Nc3ccc(Cl)cc3)C2)cc1 (centres undefined)	HEK cytotox 13µM, NIH3T3 tox 11µM (no result: NPR1 antag, Luciferase inh)
COC(=O)C1=C(C)N=C2SC=C(CC(=O)N3CCCC3)N2C1c1cc(OC)ccc1OC (centres undefined)	HEK cytotox inconclusive
CC1=C[C@@H](CN2CCN(c3ncccn3)CC2)[C@H](C(C)C)C[C@H]1Cc1nnc(COc2ccc(F)cc2)o1	HEK cytotox 25.1µM, NIH3T3 tox 39.8µM
O=C(c1ccc(Cl)nc1)N1CCCC(C(=O)N2CCCC2c2nc3ccncc3[nH]2)C1 (centres undefined)	none (no result: NPR1 antag, Luciferase inh)
COc1ccc(CNC(=O)C[C@@H]2CCNC[C@@H]2Cc2cc(COc3ccccc3)on2)cc1	HEK cytotox inconclusive, NIH3T3 tox 25µM
Cc1ccc(S(=O)(=O)N2CCCC(Cn3c(C)nc4cccnc43)C2)cc1C (centres undefined)	HEK cytotox inconclusive, NPR1 antag inconclusive, NIH3T3 tox inconclusive
Cc1nn(-c2ccc(F)cc2)c(Oc2ccccc2F)c1CCC(=O)NCC1CC1	HEK cytotox 50µM, NIH3T3 tox inconclusive
CN1CC(=O)N(C2CCCCC2)Cc2c(NCCCO)ncnc21	none (no result: NPR1 antag, Luciferase inh)
COc1ccccc1-c1ccc(CN2CCCCC2C(=O)N2CCN(Cc3ccccc3)CC2)cc1 (centres undefined)	HEK cytotox 32µM, NIH3T3 tox inconclusive (no result: NPR1 antag, Luciferase inh)
CCCC(C)N1CC2(CCN(C(=O)Cn3nc(C)cc3C)CC2)OC1=O (centres undefined)	none
COc1ccc(CNc2cc(Cl)nc3ccnn23)cc1	HEK cytotox 71µM, NIH3T3 tox inconclusive
Cc1noc(-c2ccc(N3CCN(C/C=C/c4ccccc4)CC3)nc2)n1	HEK cytotox inconclusive, NIH3T3 tox inconclusive
OCc1cccc(-c2ccc3ncc(Nc4ccnc(N5CCOCC5)c4)n3n2)c1	HEK cytotox 100µM, Luciferase inh inconclusive, NIH3T3 tox inconclusive
CC(C)CNc1ccc2c(n1)C(C)(C(=O)NC1CC1)CN(Cc1ccccc1)C2 (centres undefined)	HEK cytotox 63µM, NIH3T3 tox inconclusive
COc1ccccc1C(=O)N1CCCC1C(=O)N1CCCC1c1nc2ccncc2[nH]1 (centres undefined)	none (no result: NPR1 antag, Luciferase inh)
O=C(C1CCc2nnc(C3CCN([S+](=O)([O-])c4ccccc4Cl)CC3)n21)N1CCCCC1 (centres undefined)	none (no result: NPR1 antag, Luciferase inh)
Cc1ccc(NC(=O)Nc2ccccc2)c(=O)n1CC(=O)NCCN1CCCCC1	none
C#CCN(C)C[C@@H]1C=C(C)[C@H](Cc2nnc(-c3ccccc3F)o2)C[C@H]1C(C)C	HEK cytotox 79µM, NPR1 antag inconclusive, NIH3T3 tox 79µM
O=C(NCC(=O)N1CCC(Cc2ccccc2)CC1)c1ccc(-c2cnc3ccccc3c2)cc1	HEK cytotox 10µM, NIH3T3 tox inconclusive (no result: NPR1 antag, Luciferase inh)
CCOc1cccc(CN2CCC3(Cc4ccccc4CNC3=O)C2)c1 (centres undefined)	HEK cytotox inconclusive (no result: NPR1 antag, Luciferase inh)
COCCCNC(=O)c1ccccc1-c1ccc(OC)nn1	none (no result: NPR1 antag, Luciferase inh)
CN(Cc1ccc(-c2ccccc2)cc1)S(C)(=O)=O	HEK cytotox inconclusive, Luciferase inh 14µM, NIH3T3 tox inconclusive
CC1(C)CN(C(=O)COc2ccccc2)CC(=O)N(Cc2ccccc2)C1	NIH3T3 tox inconclusive (no result: NPR1 antag, Luciferase inh)
CC(C)CNC(=O)c1cc2n(n1)CC(c1ccc3c(c1)OCO3)OC2 (centres undefined)	HEK cytotox 45µM, NIH3T3 tox 40µM
Cc1nc(C)c(C(=O)N2CCC(Oc3ccc(-c4noc(C5CC5)n4)cc3)C2)s1 (centres undefined)	HEK cytotox 20µM, NPR1 antag inconclusive, NIH3T3 tox inconclusive
CN1c2cc(C(=O)N3CCN(c4ccccc4)CC3)ccc2C(=O)N2CCCCC21 (centres undefined)	HEK cytotox inconclusive
